# Bioassay records as filed in PubChem BioAssay.
# D3 antag = blocks the human D3 dopamine receptor; P35462; 2.5% of 360,000 active; AID 652054; max response, negative = inhibition, %; D3R cells, DiscoveRx beta-arrestin luminescence, antagonist mode; hits give low values; in the data active = max response below about -50%; inconclusive = no clear call, values can overlap the other calls; also: % is scaled to controls: 0 for no effect and ±100 for the full control effect
# Target sequence (P35462 whole entry, looked up): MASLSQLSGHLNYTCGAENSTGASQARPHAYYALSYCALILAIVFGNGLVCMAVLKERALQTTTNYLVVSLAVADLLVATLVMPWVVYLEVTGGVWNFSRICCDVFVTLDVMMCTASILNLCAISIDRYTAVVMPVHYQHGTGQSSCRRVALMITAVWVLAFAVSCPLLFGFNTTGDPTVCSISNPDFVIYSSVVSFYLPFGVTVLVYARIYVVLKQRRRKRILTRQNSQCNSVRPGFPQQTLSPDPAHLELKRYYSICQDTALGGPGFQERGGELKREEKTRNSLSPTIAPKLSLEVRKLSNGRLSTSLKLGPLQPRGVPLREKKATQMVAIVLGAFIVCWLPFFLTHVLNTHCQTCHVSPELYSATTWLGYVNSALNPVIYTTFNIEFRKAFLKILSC
#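 Cells expressing the human receptor were seeded at 1500 cells/well, incubated overnight at 37 degrees C in 5% CO2, then exposed to library compounds with dopamine controls for 90 minutes at 37 degrees C before luminescent detection.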
# LDHA inh = blocks human lactate dehydrogenase A; P00338; purified LDHA, NADH/diaphorase-resazurin fluorescence; hits give low values; activity change, % (values are at about 110 or 230 µM); 0.15% of 480,000 active; AID 1347041; in the data active = activity change below about -30%; inconclusive = mostly about -25% to -30%;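 also: plate controls were DMSO wells for no effect and wells without enzyme for full effect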
#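 Human LDH5 (2 nM) was incubated with 0.06 mM NADH and 0.2 mM pyruvate for 5 min at room temperature in Tris pH 7.4. Remaining NADH was coupled through diaphorase/resazurin, and resorufin fluorescence was read at 0 and 20 min.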
# RGS4 inh = blocks human RGS4-accelerated GTP hydrolysis | 0.039% of 390,000 active | Transcreener GDP fluorescence polarization, RGS4-accelerated GTP hydrolysis | Potency, µM (top dose mostly 114 µM), for the others: at the highest dose activity change, negative = inhibition, hits mostly inhibitors; active = well fitted inhibition curve with a large enough effect; inconclusive = small, poorly fitted or top-dose-only effect; inactive = no such curve, though single readings can be large or run the other way; also: potency is read from the fitted curve at half-maximal effect; % is scaled to controls: 0 for no effect and ±100 for the full control effect; nearly all actives have a fitted effect of over 75% in size
#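 MLSMR compounds (23 nl, pin-transferred) preincubated 10 min at room temperature with a 500nM (2x) first reagent, then RGS4 at 900nM (2x) plus Transcreener GDP mix added; fluorescence polarization (620/688 nm) read before and after 90 min at 30 °C.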
# DRD3 agonist = D3 dopamine receptor (human) agonism; max activation, %; D3R DiscoveRx beta-arrestin cells, luminescence, 90 min; 0.58% of 410,000 active; P35462; in the data active = max activation above about 30%; also: 0% is about no effect
#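 Cells at 1500/well, incubated overnight, then treated with pinned compounds (dopamine as control) for 90 min at 37 degrees C. DiscoveRx reagent added for 30 - 60 minutes at room temperature; luminescence read.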
# PI4K2A inh = inhibitors of human PI4K2A | purified PI4K2A, ADP-Glo luminescence, 1 h; hits give low values | activity change, negative = inhibition, % at 76.9 µM | 0.13% of 420,000 active | Q9BTU6; in the data active = activity change below about -50%; inconclusive = mostly about -30% to -49%;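 also: -100% = wells without enzyme as full effect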
#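 ADP-Glo luminescence measured ADP generated by PI4K2A enzyme (4 ug/mL before mixing) with 1.2 mM PI substrate (pre-mix) and 300 microM ATP (pre-mix). Tris pH7.5 buffer with MgCl2, Triton X-100; 1 h reaction at ambient temperature.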
# Akt phos inh = inhibitors of Akt phosphorylation; Neuro2A IGF-stimulated pAkt S473 HTRF, 20 min; hits give low values; activity change, % for hits at 50 µM; 0.32% of 360,000 active; AID 651550; in the data active = activity change below about -80%; inconclusive = mostly about -51% to -80%; also: % is scaled to controls: 0 for no effect and ±100 for the full control effect
#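 Single-point screen (50 µM final compound) in Neuro2A cells stimulated 20 min with 6 nM IGF at 37 deg C. After lysis, Ser473-phosphorylated Akt read by HTRF (ex 330 nm, em 615/665 nm) as the 665/615 ratio.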
# * = called active by the depositor; i = inactive; ? = inconclusive; . = no result shown. Hits are enriched below; roughly 2.8% of the tested compounds scored in any of these assays.
SMILES,D3 antag,LDHA inh,RGS4 inh,DRD3 agonist,PI4K2A inh,Akt phos inh
CN1CCN(c2ccc(CNC(=O)C3Cc4c(-c5ccc(Cl)cc5)ccnc4O3)cc2)CC1 (configuration not stated),-55.6*,1.5,.,-27.6,-2.7,i
COCCN(C(=O)COC(=O)c1ccco1)c1c(N)n(Cc2ccccc2)c(=O)[nH]c1=O,-4.1,-0.2,0.7%,5.2,-0.2,i
COc1ccc(-c2nnc(SCC(=O)OC3CCCCC3)o2)cc1OC,24.8,1.5,10.8%,-2.3,-4.9,-117.1%*
Cc1ccc(-c2nn(-c3ccccc3)cc2/C=N/NC(=O)c2ccc(Br)o2)cc1,0.8,-3.6,-8.0%,38.8*,-2.2,i
N#CC(c1ccccc1)c1ccc2c(C(F)(F)F)cc(C(F)(F)F)nc2n1 (configuration not stated),-80.2*,-2.3,12.1%,0.0,-10.4,i
O=C(CCN1C(=O)c2ccccc2C1=O)NCCC1=CCCCC1,18.6,-0.3,-18.3%,-21.1,-8.0,i
CC(C)C(=O)C1=Cc2cccc([N+](=O)[O-])c2OC1N1CCOCC1 (configuration not stated),-53.6*,1.4,7.6%,-8.4,-9.4,i
Cc1ccc2c(c1)/C(=N/OS(=O)(=O)c1ccccc1)CCS2,12.4,-1.9,-12.9%,-1.5,1.2,i
CN(Cc1cn(-c2ccccc2)nc1-c1cc2ccccc2o1)C(=O)CCC(=O)O,2.0,-10.0,?,46.0*,3.0,i
Cc1cccc(C)c1-n1nnnc1C(c1cccc2ccccc12)N1CCN(C/C=C/c2ccccc2)CC1 (configuration not stated),-107.5*,-5.9,.,-10.9,-1.1,i
O=C(Nc1cccc2ccccc12)c1csc([C@@H]2O[C@H](CO)[C@@H](O)[C@H]2O)n1,3.3,-2.5,.,-2.2,-1.6,i
C=CCNCc1ccc(OCC)cc1,.,5.9,.,.,.,.
CCOc1cc(/C=C2\NC(=O)NC2=O)c(Br)cc1O,.,7.1,.,.,.,.
COc1cc([N+](=O)[O-])cc(/C=N/NC(=O)C(C)Nc2ccccc2C)c1O (configuration not stated),-98.3*,16.7,-24.6%,-20.0,5.0,i
Cc1nnc(SCC(=O)N2CCC(Cc3ccccc3)CC2)n(N)c1=O,-98.5*,2.5,11.6%,-25.5,1.0,i
O=C(NCCc1c[nH]c2ccccc12)C(=O)NCC(c1ccco1)N1CCN(c2ccccc2)CC1 (configuration not stated),11.9,0.5,9.0%,41.1*,-3.5,i
CC(=O)C(C)n1c(CN(C)Cc2ccccc2)nc2c1c(=O)n(C)c(=O)n2C (configuration not stated),0.0,-1.1,-0.4%,12.8,1.5,i
O=C(Cn1c(SCC(=O)N2CCc3ccccc32)nc2ccccc21)NC1CCCC1,-76.4*,0.2,-24.3%,-21.3,-0.5,.
Cc1nc2ccc(C(=O)NC3CCN(Cc4ccccc4)CC3)cc2nc1C,.,7.9,.,.,.,.
O=C(N/N=C/c1cc([N+](=O)[O-])ccc1O)Nc1ccccc1,-75.1*,7.8,-29.8%,-17.1,-1.1,i
CN1CCN(C(=O)c2cccnc2-c2nc3ccccc3s2)CC1,.,16.7,.,.,.,.
COc1cc(C(=O)Nc2cccc(Cl)c2N2CCCC2)cc(OC)c1OC,.,2.6,.,.,.,.
O=c1cc(C(F)(F)F)[nH]c2c(C(F)(F)F)cccc12,56.7,-14.6,1.1%,23.8,1.7,i
COc1ccc(/C=C/C(=O)Sc2ccc(Cl)cc2)cc1,.,0.0,.,.,.,.
Cc1ccc(NC(=O)CN2CCN(C(=O)c3ccco3)CC2)cc1S(=O)(=O)N(C)C,22.7,-20.3,-16.3%,50.5*,-2.5,i
CCOC(=O)N(C)CC(=O)NC1CCCCC1,.,-3.6,.,.,.,.
Cc1nn(-c2ccccc2)c2nc(-c3ccco3)cc(C(=O)O)c12,-51.7*,-2.0,?,5.7,-23.3,i
